Test results as given in the supplement of paper PMC8728848.
The sample as a whole holds a higher share of the strongest signals than the screen did.

What was measured:
Experiment in all cases: glycan array binding signal (z-score within array); higher = stronger binding
Settings in all cases: glycan notation: IUPAC condensed, linker removed
[1] = target: GlcNAc(b1-3)Gal(b1-4)GlcNAc(b1-3)Gal(b1-4)GlcNAc(b1-2)Man(a1-3)[GlcNAc(b1-3)Gal(b1-4)GlcNAc(b1-3)Gal(b1-4)GlcNAc(b1-2)Man(a1-6)]Man(b1-4)GlcNAc(b1-4)GlcNAc
Method in brief: (§1)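 Glycan array data came from 3228 arrays in the Consortium for Functional Glycomics database, and only arrays with an available protein sequence were kept. Glycan names were put into IUPAC-condensed notation, and columns mapping to the same glycan were averaged. The binding signal is a within-array Z-score, averaged across arrays of one protein sequence run at different concentrations or buffers and across linkers. A negative Z-score can be read as non-binding.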

[2] = target: GlcNAc(b1-3)Gal(b1-4)GlcNAc(b1-3)Gal(b1-4)GlcNAc(b1-3)Gal(b1-4)GlcNAc(b1-2)Man(a1-3)[GlcNAc(b1-3)Gal(b1-4)GlcNAc(b1-3)Gal(b1-4)GlcNAc(b1-3)Gal(b1-4)GlcNAc(b1-2)Man(a1-6)]Man(b1-4)GlcNAc(b1-4)[Fuc(a1-6)]GlcNAc
Method in brief: as §1

[3] = target: GlcNAc(b1-3)Gal(b1-4)GlcNAc(b1-3)Gal(b1-4)GlcNAc(b1-3)Gal(b1-4)GlcNAc(b1-2)[GlcNAc(b1-3)Gal(b1-4)GlcNAc(b1-3)Gal(b1-4)GlcNAc(b1-3)Gal(b1-4)GlcNAc(b1-6)]Man(a1-6)[GlcNAc(b1-3)Gal(b1-4)GlcNAc(b1-3)Gal(b1-4)GlcNAc(b1-3)Gal(b1-4)GlcNAc(b1-2)Man(a1-3)]Man(b1-4)GlcNAc(b1-4)[Fuc(a1-6)]GlcNAc
Method in brief: as §1

[4] = target: GlcNAc(b1-4)GlcNAc(b1-4)GlcNAc(b1-4)GlcNAc(b1-4)GlcNAc(b1-4)GlcNAc
Method in brief: as §1

[5] = target: GlcNAc6S(b1-3)Gal(b1-4)GlcNAc
Method in brief: as §1

Kdn(a2-3)Gal(b1-4)GlcNAc = target: Kdn(a2-3)Gal(b1-4)GlcNAc
Method in brief: as §1

[6] = target: Man(a1-2)Man(a1-6)[Man(a1-3)]Man(a1-6)[Man(a1-2)Man(a1-2)Man(a1-3)]Man
Method in brief: as §1

[7] = target: Neu5Ac(a2-3)Gal(b1-3)GlcNAc(b1-2)Man(a1-3)[Neu5Ac(a2-3)Gal(b1-3)GlcNAc(b1-2)Man(a1-6)]Man(b1-4)GlcNAc(b1-4)GlcNAc
Method in brief: as §1

[8] = target: Neu5Ac(a2-3)Gal(b1-3)[Fuc(a1-4)]GlcNAc(b1-3)Gal(b1-3)[Fuc(a1-4)]GlcNAc
Method in brief: as §1

[9] = target: Neu5Ac(a2-3)Gal(b1-4)GlcNAc(b1-2)[Neu5Ac(a2-3)Gal(b1-4)GlcNAc(b1-6)]Man(a1-6)[Neu5Ac(a2-3)Gal(b1-4)GlcNAc(b1-2)Man(a1-3)][GlcNAc(b1-4)]Man(b1-4)GlcNAc(b1-4)GlcNAc
Method in brief: as §1

[10] = target: Neu5Ac(a2-3)Gal(b1-4)GlcNAc(b1-3)Gal(b1-4)GlcNAc(b1-6)[Gal(b1-3)]GalNAc
Method in brief: as §1

[11] = target: Neu5Ac(a2-3)[GalNAc(b1-4)]Gal(b1-4)GlcNAc(b1-3)GalNAc
Method in brief: as §1

Neu5Ac(a2-6)Gal = target: Neu5Ac(a2-6)Gal
Method in brief: as §1

[12] = target: Neu5Ac(a2-6)Gal(b1-3)GlcNAc(b1-3)[Gal(b1-4)GlcNAc(b1-6)]Gal(b1-4)Glc
Method in brief: as §1

[13] = target: Neu5Ac(a2-6)Gal(b1-4)GlcNAc
Method in brief: as §1

[14] = target: Neu5Ac(a2-6)Gal(b1-4)GlcNAc(b1-2)Man(a1-3)Man(b1-4)GlcNAc(b1-4)GlcNAc
Method in brief: as §1

[15] = target: Neu5Ac(a2-6)Gal(b1-4)GlcNAc(b1-2)Man(a1-3)[Neu5Ac(a2-6)Gal(b1-4)GlcNAc(b1-2)Man(a1-6)]Man(b1-4)GlcNAc(b1-4)GlcNAc
Method in brief: as §1

[16] = target: Neu5Ac(a2-6)Gal(b1-4)GlcNAc(b1-3)Gal(b1-4)GlcNAc(b1-3)Gal(b1-4)GlcNAc(b1-2)Man(a1-3)[Neu5Ac(a2-6)Gal(b1-4)GlcNAc(b1-3)Gal(b1-4)GlcNAc(b1-3)Gal(b1-4)GlcNAc(b1-2)Man(a1-6)]GalNAc
Method in brief: as §1

[17] = target: Neu5Ac(a2-6)Gal(b1-4)GlcNAc(b1-3)GalNAc
Method in brief: as §1

[18] = target: Neu5Ac(a2-6)Gal(b1-4)GlcNAc(b1-6)[Gal(b1-3)]GalNAc
Method in brief: as §1

Neu5Ac(a2-6)GalNAc = target: Neu5Ac(a2-6)GalNAc
Method in brief: as §1

[19] = target: Neu5Ac(a2-6)GlcNAc(b1-4)GlcNAc(b1-4)GlcNAc
Method in brief: as §1

Neu5Ac(a2-8)Neu5Ac = target: Neu5Ac(a2-8)Neu5Ac
Method in brief: as §1

[20] = target: Neu5Ac(a2-8)Neu5Ac(a2-3)Gal(b1-4)Glc
Method in brief: as §1

[21] = target: Neu5Ac(a2-8)Neu5Gc(a2-3)Gal(b1-4)GlcNAc
Method in brief: as §1

[22] = target: Neu5Gc(a2-3)Gal(b1-4)GlcNAc(b1-3)Gal(b1-4)GlcNAc(b1-2)Man(a1-3)[Neu5Gc(a2-3)Gal(b1-4)GlcNAc(b1-3)Gal(b1-4)GlcNAc(b1-2)Man(a1-6)]Man(b1-4)GlcNAc(b1-4)GlcNAc
Method in brief: as §1

[23] = target: Neu5Gc(a2-8)Neu5Gc(a2-6)Gal(b1-4)GlcNAc
Method in brief: as §1

B1: HopZSSI-T (Helicobacter pylori), B5Z6D0 (protein)
chain: MGSSHHHHHHSSGLVPRGSHMENLYFQGEDNGFFISAGYQIGEAAQMVKNTGELKKLSDTYENLSNLLTNFNNLNQAVTNASSPSEINAAIDNLKANTQGLTGEKTNSPAYQAVYLALNAAVGLWNVIAYNVQCGPGNSSQQSVTFEGQPGHNSSSINCNLTGYNNGVSGPLSIDNFKQLNQAYQVLQQALKQGVPVLNNTNQKIEVKVTTQTNGQSSKETTTTTTTNDAQTLLQEASKMIDVLTTNCPWVNHNPGQNGGAPWGLIRQECVSGFATEFSAVTSMIKNAQEIVTQAQSLNANQNNQNAPQDFNPYTSADRAFAQNMLNHAQAQAKILELADQMKKDLNTIPSQFITNYLAACRIDGTTPSQGVTNNTWGAGCAYVEETITALNNSLAHFGTQAEQIKQSELLARTILDFRGSLSTLNSTYNSITTTASNTPNSPFLKNLISQSTNPNNPGGLQAVYQVNQSAYSQLLSATQELGHNPFRRIGLISSQT
glycan array binding signal (z-score) [1]: 1.48 | glycan array binding signal (z-score) [2]: 1.5 | glycan array binding signal (z-score) [3]: 1.12 | glycan array binding signal (z-score) [4]: -0.476 | glycan array binding signal (z-score) [5]: -0.089 | glycan array binding signal (z-score) (Kdn(a2-3)Gal(b1-4)GlcNAc): 0.049 | glycan array binding signal (z-score) [6]: -0.645 | glycan array binding signal (z-score) [7]: -0.396 | glycan array binding signal (z-score) [8]: -0.391 | glycan array binding signal (z-score) [9]: 0.342 | glycan array binding signal (z-score) [10]: 0.966 | glycan array binding signal (z-score) [11]: 0.891 | glycan array binding signal (z-score) (Neu5Ac(a2-6)Gal): 0.007 | glycan array binding signal (z-score) [12]: -0.472 | glycan array binding signal (z-score) [13]: -0.343 | glycan array binding signal (z-score) [14]: -0.42 | glycan array binding signal (z-score) [15]: -0.19 | glycan array binding signal (z-score) [16]: 0.709 | glycan array binding signal (z-score) [17]: 0.356 | glycan array binding signal (z-score) [18]: 3.23 | glycan array binding signal (z-score) (Neu5Ac(a2-6)GalNAc): 2.01 | glycan array binding signal (z-score) [19]: -0.141 | glycan array binding signal (z-score) (Neu5Ac(a2-8)Neu5Ac): 0.598 | glycan array binding signal (z-score) [20]: -0.031 | glycan array binding signal (z-score) [21]: -0.272 | glycan array binding signal (z-score) [22]: 1.53 | glycan array binding signal (z-score) [23]: 0.181
